About 79,000 compounds went through this panel and 15% of them were active in at least one assay; those are over-represented in the sample as a whole. Unmarked numbers belong to inactive results. The source made the active and inactive calls. Rule as the data show it: active = growth inhibition above about 70%; inactive = the rest.
How the values were obtained:
[1] = NCI Yeast Anticancer Drug Screen. Data for the rad50 strain (AID 155);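 also: 0% = growth of vehicle-only cultures of the same strain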; conditions: S. cerevisiae rad50 strain growth inhibition; at 50.0 µM; hits give high values
Method in brief: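 Yeast carrying a defined DNA repair defect were exposed to test compounds, and growth was compared with vehicle-treated controls to give percent inhibition.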

[2] = NCI Yeast Anticancer Drug Screen. Data for the mec2-1 strain (AID 157); conditions: S. cerevisiae mec2-1 strain, at 50.0 µM, hits give high values
Method in brief: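 Strain: mec2-1 (DNA repair/cell cycle alteration). Compound exposure, then growth measured; inhibition expressed relative to vehicle.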

[3] = NCI Yeast Anticancer Drug Screen. Data for the sgs1 mgt1 strain (AID 161);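 also: 0% = growth of cultures given vehicle only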; conditions: S. cerevisiae sgs1 mgt1 strain, at 50.0 µM, hits give high values
Method in brief: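 Mutant yeast exposed to compound; growth scored against vehicle-only wells.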

[4] = NCI Yeast Anticancer Drug Screen. Data for the cln2 rad14 strain (AID 165);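 also: 0% = growth equal to vehicle treated cultures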; conditions: S. cerevisiae cln2 rad14 strain, at 50.0 µM, hits give high values
Method in brief: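 Compounds are applied to the cln2 rad14 yeast strain, and growth is then compared with that of vehicle-treated cultures to give inhibition.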

[5] = NCI Yeast Anticancer Drug Screen. Data for the bub3 strain (AID 167); conditions: S. cerevisiae bub3 mutant strain, at 50.0 µM, hits give high values
Method in brief: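 Compounds were applied to a genetically altered yeast strain carrying a cell-cycle control defect. Growth inhibition was scored against vehicle-treated controls.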

[6] = NCI Yeast Anticancer Drug Screen. Data for the mlh1 rad18 strain (AID 175); conditions: S. cerevisiae mlh1 rad18 strain growth inhibition; at 50.0 µM; hits give high values
Method in brief: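 Read-out is yeast growth inhibition, calculated against vehicle-only controls. The compound was applied to a strain engineered with DNA damage repair alterations.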

SMILES | growth inhibition [1] [%] | growth inhibition [2] [%] | growth inhibition [3] [%] | growth inhibition [4] [%] | growth inhibition [5] [%] | growth inhibition [6]
NCC1OC(OC2C(CO)OC(OC3C(O)C(N)CC(N)C3OC3OC(CO)C(O)C(O)C3N)C2O)C(N)C(O)C1O (stereo unspecified) | 33.8 | -18.1 | 1.85 | 1.4 | 27.6 | 33.7%
O=C(OCC1OC(c2ccccc2)OC2C(COC(=O)c3ccccc3)OC(c3ccccc3)OC12)c1ccccc1 (stereo unspecified) | 4.4 | 6.1 | -0.6 | 6.7 | 12.4 | 14.1%
O=C(OCC1OC(Br)CC(OC(=O)c2ccc([N+](=O)[O-])cc2)C1OC(=O)c1ccc([N+](=O)[O-])cc1)c1ccc([N+](=O)[O-])cc1 (stereo unspecified) | 6.9 | 9.95 | 18.1 | -22.4 | -8.95 | 35.5%
COc1ccccc1-c1cc(=O)c2cc(C)c(C)c(C(=O)O)c2o1 | 7.05 | 3.95 | 18.6 | 29.7 | 7.35 | 11.8%
O=C(/C=C/c1ccc(O)cc1)c1ccc(O)cc1 | -30 | -13.7 | -37.8 | 0.15 | -2.9 | -20.6%
C=CC1OCC2(CO1)COC(C=C)OC2 (stereo unspecified) | 12.4 | -11.7 | 2.4 | -7.55 | -12.4 | 2.75%
CC(=O)OC[C@]1(C)CCCC2(C)C1CCC1C=C(C)[C@H]3CCC12C3 (stereo partly specified) | 2.05 | -2.85 | -17.8 | -1.65 | -3.1 | 11.3%
O=C1CN(/N=C/c2ccc(-c3cccc(C(F)(F)F)c3)o2)C(=O)N1 | 36.4 | 18.4 | 19.8 | -19.3 | 16.2 | 21.1%
O=C(O)c1c(Br)c(Br)c(Br)c(Br)c1C(=O)Nc1ccccc1C(F)(F)F | -8.55 | -11.4 | -2.65 | -2.75 | 8.05 | -12.2%
NC(N)=NC(=O)c1ccccc1 | -26.4 | -12.2 | -9.55 | -23.1 | -0.55 | 12.9%
COc1cc(C2NC(=O)C(C)(C)O2)cc(OC)c1OC (stereo unspecified) | -2.05 | -9.85 | -8.75 | -17.8 | 4.8 | -37%
COc1ccc(C(C)OC)cc1OC (stereo unspecified) | -15 | -22.2 | 15.6 | -16.6 | 8.7 | -8.75%
O=Cc1ccccc1S(=O)(=O)O | 6.65 | 7.4 | -6.5 | -45.4 | 11.2 | -13.2%
CN=NNc1ccc(C(=O)NC(C)C)cc1 | -3.65 | -2 | -8.2 | -1.15 | -13.7 | -14.7%
CC(=O)Nc1ccc2c(c1)Cc1cc(NC(C)=O)c(Cl)cc1-2 | 3.15 | 11.9 | -1.45 | 7.95 | -2.35 | -1.2%
N#CC1CCN(Cc2ccccc2)C(C#N)C1 (stereo unspecified) | -9.05 | -2.65 | -16.8 | -4.8 | -14.2 | 3.25%
COC(=O)C(CCC1(C)OCCO1)=[N+]=[N-] | -7.05 | 0.95 | -15.1 | 2.85 | -19.1 | -16%
ClC1CCCCC1 | -12.8 | -2.55 | -0.35 | -7.95 | -7.2 | -31.2%
COc1ccc2c(c1)CCC1C(=O)NN=C21 (stereo unspecified) | 12.8 | -4.1 | -5.6 | -43.4 | -23.1 | -8%
CC(C)CC1NC(=O)CCC(NC(=O)C(Cc2ccc(O)cc2)NC(=O)OCc2ccccc2)C(=O)NC(Cc2ccccc2)C(=O)NC(Cc2ccccc2)NC1=O (stereo unspecified) | -24.9 | -21.6 | -24 | 8.6 | -7.55 | -18%
CC12CC(O)C(C=C1c1ccccc1)C2(C)C (stereo unspecified) | -7.55 | -0.95 | 0.85 | -14 | -13.1 | 1.45%

SMILES | growth inhibition [1] [%] | growth inhibition [2] [%] | growth inhibition [3] [%] | growth inhibition [4] [%] | growth inhibition [5] [%] | growth inhibition [6]
CC(C)CCCC(C)C1CCC2C3CCC(O)C(C)(CCCO)C3CCC12C (stereo unspecified) | 2 | -3.85 | 11.9 | 32.1 | 15.3 | 13.7%
N#C/C(c1nc2ccccc2[nH]1)=c1\s/c(=C(/N)O)c(=N)n1-c1ccccc1 | -31.6 | -26 | -32.4 | -30.1 | -34.1 | -47.6%
CCSC(SCC)[C@H](NC(C)=O)[C@@H](O)[C@H](O)[C@H](O)CO | -6.8 | -12.2 | -8.85 | 0.1 | 2.85 | -12.3%
CCC(CC)(C[NH-])C[NH-].[Cl][Pt+2][Cl] | 10 | 41.7 | 10 | 16.2 | 18.2 | -7.95%
Cc1cc(C#N)c[n+](C)c1 | -7.25 | -14.3 | -25 | 16.1 | 5.25 | -3.75%
O=C(/C=C/c1cccc(O)c1)c1ccccc1 | 29.4 | 8.25 | 38.4 | 59.8 | -5.6 | 92% (active)
Cc1ccc(C(=O)/C(C#N)=C/Nc2c(C)n(C)n(-c3ccccc3)c2=O)cc1 | 17 | 23.6 | 20.1 | 12.8 | 19.5 | 26.5%
O=C(CCn1[nH]c(=O)c(Cl)c(Cl)c1=O)NO | -21.3 | -14.1 | -9.75 | 3.35 | -19.1 | -13.9%
CCCCCCCCCCc1c2nc(c(CCCCCCCCCC)c3ccc([nH]3)c(CCCCCCCCCC)c3ccc([nH]3)c(CCCCCCCCCC)c3nc1C=C3)C=C2 | -18.1 | -11.9 | -5.95 | 23.4 | 6 | -63.7%
CS(=O)(=O)N/N=C1/C=C2C/C(=N\NS(C)(=O)=O)C=C2C1 | 27.6 | -0.7 | 47.5 | 30.2 | -1.2 | 43.7%
O=C(O)CCCC1CCC2NC(=O)NC2C1 (stereo unspecified) | 1.55 | 5.15 | -5.45 | 6.4 | 16.5 | -6%
CC1(C)/C(=C\C(=O)O)C2CCC1C2 (stereo unspecified) | 11.4 | 8.3 | 7.5 | -10.8 | -9.1 | 8.75%
COC(=O)c1ccccc1C(=O)c1ccccc1 | -2.5 | 9.2 | 3.8 | -4.75 | -5.95 | 8.4%
O=C(c1ccccc1)C(c1ccccc1)C1(O)C(=O)Nc2c(Cl)ccc(Cl)c21 (stereo unspecified) | -18.1 | 10.6 | 5 | -0.05 | -8.1 | -29.2%
CSc1nc(NC2OCC(O)C(O)C2O)c(Br)c(=O)n1C (stereo unspecified) | 9.05 | 15.8 | -0.75 | 1.95 | 6.3 | 36%
O=C(C(c1ccccc1)C(C(=O)N(Cc1ccccc1)Cc1ccccc1)c1ccccc1)N(Cc1ccccc1)Cc1ccccc1 (stereo unspecified) | -44.8 | 7 | -18.9 | -14.3 | -1.35 | 28.3%
CC(=O)[C@H]1CC[C@@H]2[C@]1(C)CC1OC13[C@@]21C=C[C@@]2(CC(=O)CC[C@]32C)C2C(=O)OC(=O)C21 (stereo partly specified) | 17.6 | 4.45 | 40.8 | 18.5 | 3.95 | 22.9%
COC(=O)c1[nH]c(=O)c(C#N)c(C(=O)OC)c1C(=O)c1cccnc1 | 2.95 | -3.55 | -5.2 | 18.7 | -17.4 | 25.6%
Cc1ccc2c(c1O)C(=O)c1ccccc1C2=O | 35 | 13.1 | -8.8 | -16.9 | 29.7 | 46.5%
CC(O)(C(=O)c1ccccc1)c1ccccc1 (stereo unspecified) | -16.4 | -25.1 | -16.4 | -8.15 | -18.4 | 0.6%
